# Measurements taken from PubChem BioAssay (NCATS).
# Several values for one entry are separate records, joined by “and”; a condition that tells them apart may be missing. Equal entries are not always repeated. Results filed as inconclusive are left out. Where a call stands in place of a potency, no number is given. A number with no mark means an inactive call. Activity calls are given as the source filed them. Calls follow the shape of the dose curve; as a rule, active = well fitted curve in the direction sought with a large enough effect; inconclusive = small, poorly fitted or top-dose-only effect, or another doubt; inactive = no such curve, though single readings can be large; an effect the other way counts as inactive or inconclusive.
# What was measured:
# [1] = molecular target: Cytochrome P450 3A7 (Homo sapiens) (UniProt P24462); assay: Cytochrome P450 family 3 subfamily A member 7 (CYP3A7) small molecule antagonists: luciferase biochemical qHTS assay (AID 1963596); also: nearly all actives have a fitted effect of over 40% in size
# Sequence of Cytochrome P450 3A7 (Homo sapiens) (P24462 whole entry, looked up): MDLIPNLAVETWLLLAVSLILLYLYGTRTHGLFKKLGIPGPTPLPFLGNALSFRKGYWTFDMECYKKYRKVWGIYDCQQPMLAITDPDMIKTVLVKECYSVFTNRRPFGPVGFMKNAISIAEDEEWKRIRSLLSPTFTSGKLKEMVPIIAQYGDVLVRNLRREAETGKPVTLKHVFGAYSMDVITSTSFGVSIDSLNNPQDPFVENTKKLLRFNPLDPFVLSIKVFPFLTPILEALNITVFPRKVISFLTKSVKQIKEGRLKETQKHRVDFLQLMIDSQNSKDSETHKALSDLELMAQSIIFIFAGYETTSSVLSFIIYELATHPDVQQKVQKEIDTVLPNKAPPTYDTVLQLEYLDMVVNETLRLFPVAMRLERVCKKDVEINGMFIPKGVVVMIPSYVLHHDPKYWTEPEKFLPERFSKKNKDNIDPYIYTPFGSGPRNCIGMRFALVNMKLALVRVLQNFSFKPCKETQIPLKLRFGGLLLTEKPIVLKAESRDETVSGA
# In short: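 P450-Glo luminescent assay: CYP3A7 enzyme converts a proluciferin substrate to luciferin, detected by luciferase reagent; light proportional to activity. Compounds in DMSO preincubated 10 min with enzyme-substrate mix at room temperature, then NADPH regeneration added for 1 h.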
# [2] = Viability qHTS for spleen associated tyrosine kinase inhibitor (SYKi) naive MV4-11 cells (AID 1963823); also: nearly all actives have a fitted effect of over 40% in size; also: potency is read from the fitted curve at half-maximal effect
# In short: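 Cells: MV4-11, SYK inhibitor naive, 500 per well. Treatment: library compounds, 72 hr, 37 C, 5% CO2. Read-out: CellTiter-Glo luminescence after 10 min RT.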
# [3] = Viability qHTS for spleen associated tyrosine kinase inhibitor (SYKi) drug resistant MV4-11 cells (AID 1963824); also: nearly all actives have a fitted effect of over 35% in size; also: potency is read from the fitted curve at half-maximal effect
# In short: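 CellTiter-Glo luminescence, read 10 min after reagent addition, reports viability after a 72 hr compound exposure. Cells are an MV4-11 line made resistant to SYK inhibition, seeded at 500 per well onto compound-containing plates.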
# [4] = Cellular viability qHTS for adrenocortical cancer (ACC) cell line SW-13 (AID 1963989); conditions: SW-13 ACC cells viability, CellTiter-Glo, 48 h; activity (max response): hits give low values; also: nearly all actives have a fitted effect of over 65% in size; also: potency is read from the fitted curve at half-maximal effect;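 as to activity (max response): cells grown in serum-free medium with ITS supplement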
# In short: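 IC50 and maximal-response values come from four-parameter logistic fits of titration data. SW-13 cells in serum-free medium received compounds (up to 46 uM final) for 48 h before CellTiter-Glo luminescence.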
# [5] = Cellular viability qHTS for adrenocortical cancer (ACC) cell line NCI-H295R (AID 1963990); also: nearly all actives have a fitted effect of over 60% in size; also: potency is read from the fitted curve at half-maximal effect
# In short: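 Adrenocortical carcinoma cells, suspended at 300 000 cells/mL in serum-free DMEM plus ITS, rested overnight before pin transfer of compound. After two days' incubation, ATP-dependent luminescence was recorded and curve-fitted.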
SMILES,Potency [1],Potency [2],Potency [3],activity (max response) [4] [%],Potency [5],Potency [4],"activity change, negative = inhibition [1]",viability (% of control) [2],"viability, % of control [3]","activity change, negative = viability loss [5]"
CC1(C)[C@@H]2CC[C@@]1(C)C(=O)C2,inactive,inactive,inactive,10.1,inactive,,,,,
Cc1nnc(C(C)C)n1C1CC2CCC(C1)N2CC[C@H](NC(=O)C1CCC(F)(F)CC1)c1ccccc1 (stereo not given in full),inactive,inactive,inactive,2.32,inactive,,,,,
CN(C)CC[C@@H](c1ccc(Cl)cc1)c1ccccn1,inactive,inactive,inactive,7.75,inactive,,,,,
C[C@H](N)[C@H](O)c1cccc(O)c1,inactive,inactive,inactive,0.409,inactive,,,,,
CC(=O)c1ccc(S(=O)(=O)NC(=O)NC2CCCCC2)cc1,inactive,inactive,inactive,9.54,inactive,,,,,
CCCCNc1ncc(-c2ccc(CN3CCOCC3)cn2)c(NC2CCC(O)CC2)n1 (stereo not given),inactive,31.7 nM (active) and 57.4 nM (active),91 nM (active),-11.9,inactive,,,,,
CN(C)CCOC(C)(c1ccccc1)c1ccccn1 (stereo not given),inactive,inactive,inactive,14.2,inactive,,,,,
CC(=O)NC(Cc1ccccc1)C(=O)O (stereo not given),inactive,inactive,inactive,-3.3,inactive,,,,,
COc1cc2c(cc1OC(C)C)[C@H](c1ccc(Cl)cc1)N(c1ccc(N(C)CC3CCC(N4CCN(C)C(=O)C4)CC3)cc1)C(=O)C2 (stereo not given in full),inactive,11.8 µM (active),9.2 µM (active) and 8.33 µM (active),,22.4 µM (active),25.1 µM (active),,,,
CN1CC(=O)NC1=N,inactive,inactive,inactive,5.44,inactive,,,,,
COc1ccc(C(=O)NCc2ccc(OCCN(C)C)cc2)cc1OC,inactive,inactive,inactive,1.66,inactive,,,,,
O=C(O)CCCCCCCC(=O)O,inactive,inactive,inactive,10.6,inactive,,,,,
Cc1ncc(COP(=O)(O)O)c(C=O)c1O,inactive,inactive,inactive,7.84,inactive,,,,,
Cc1ccc2ccc(Cl)cc2n1,inactive,inactive,inactive,15.8,inactive,,,,,
OC[C@@H](O)[C@@H](O[C@@H]1O[C@H](CO)[C@H](O)[C@H](O)[C@H]1O)[C@H](O)[C@@H](O)CO,inactive,inactive,inactive,1.27,inactive,,,,,
O=C(CN1CCNCC1)NC1CCCCC1,inactive,inactive,inactive,-8.69,inactive,,,,,
CCOC(=O)c1ccccc1O,inactive,inactive,inactive,-1.17,inactive,,,,,
COCC(=O)Nc1c(I)c(C(=O)NCC(O)CO)c(I)c(C(=O)N(C)CC(O)CO)c1I (stereo not given),inactive,0.0009 µM (active),inactive,-3.53,inactive,,,,,
NC(Cc1ccc(Cl)cc1)C(=O)O (stereo not given),,,,-3.09,,,-2.28% [at 0.91 µM],87.6% [at 0.588 µM],93.1% [at 0.588 µM],-11% [at 0.587 µM]
CN(C)CCN(Cc1ccsc1)c1ccccn1,inactive,inactive,inactive,6.67,inactive,,,,,
NC(=O)c1cn(Cc2c(F)cccc2F)nn1,inactive,inactive,inactive,10.9,inactive,,,,,
CN1CCOC(c2ccccc2)c2ccccc2C1 (stereo not given),inactive,inactive,inactive,-0.385,inactive,,,,,
CC(O)CCCCn1c(=O)c2c(ncn2C)n(C)c1=O (stereo not given),inactive,inactive,inactive,7.24,inactive,,,,,
CC(=O)N[C@@H](CCC(=O)O)C(=O)O,inactive,inactive,inactive,10.8,inactive,,,,,
CN1[C@@H]2CC[C@H]1CC(OC(=O)c1c[nH]c3ccccc13)C2 (stereo not given in full),inactive,inactive,inactive,-7.55,inactive,,,,,
Cc1nn(Cc2ccccc2Cl)c(C)c1CN(C)CC(O)COc1ccc(Cl)cc1 (stereo not given),inactive,14.8 µM (active),7420 nM (active),,17.8 µM (active),25.1 µM (active),,,,
CNC(=O)CN(CCN(CCN(CC(=O)[O-])CC(=O)NC)CC(=O)[O-])CC(=O)[O-].O.[Gd+3],inactive,inactive,inactive,-4.04,inactive,,,,,
